Compound activity from PubChem.
Shown are actives, neighbours in structure and some others; about 2.3% of the full set was active somewhere.
Pf Dd2 growth = blocks growth of Plasmodium falciparum Dd2 parasites; activity change, % at 10 µM; 94,000 tested, 2.3% active; AID 1159554; P. falciparum Dd2 growth, SYBR Green, 72 h; hits give low values; in the data active = activity change below about -80%
C diff HTS = C. difficile growth inhibition | Clostridium difficile clinical isolate growth, OD600, 24 h; hits give low values | growth activity, negative = inhibition, % at 16 µg/mL (by protocol) | 86,000 tested, 0.25% active;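 active = mean growth activity at or below -80% and every replicate also at or below -80%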
Of the large screens only hits and unclear results are named; the others gave an inactive call.

COc1ccc2c3c([nH]c2c1)[C@@H](CO)N(C(C)=O)CC31CCN(Cc2cc(-c3ccccc3)on2)CC1	none
COCC(=O)Nc1ccc2c(c1)C(=O)N(C)[C@@H]1CC[C@@H](CC(=O)NCc3ccccc3)O[C@@H]1CO2	none
COc1ccc2c3c(n(C)c2c1)[C@@H](CO)N(C(=O)Nc1ccc(F)cc1)CC31CN(Cc2ccccn2)C1	none
C[C@@H]1CN([C@@H](C)CO)C(=O)c2cccc(NS(C)(=O)=O)c2O[C@H]1CN(C)Cc1ccc(-c2ccccc2)cc1	none
C[C@@H]1CN([C@@H](C)CO)C(=O)c2cccc(NC(=O)c3ccncc3)c2O[C@@H]1CN(C)C(=O)Nc1ccccc1	none
COc1ccc2c3c(n(C)c2c1)[C@H](CO)N(C(=O)Nc1ccc(F)cc1)CC31CCN(Cc2ccccn2)CC1	Pf Dd2 growth -89
Fc1ccccc1-c1ccc(C2[C@@H]3CN(Cc4ccccc4)C[C@H]2N3)cc1 (some centres not stated)	C diff HTS -98
C[C@@H]1CCCCO[C@H](CN(C)S(=O)(=O)c2cccs2)[C@H](C)CN([C@H](C)CO)C(=O)c2cc(NS(=O)(=O)c3ccc(Cl)cc3)ccc2O1	Pf Dd2 growth -87
O=C(Cc1ccccn1)N[C@H]1CC[C@H](CC(=O)N2CCCCC2)O[C@H]1CO	none
C[C@@H]1CN([C@H](C)CO)C(=O)c2cccc(NC(=O)CCCCCC(=O)Nc3ccccc3N)c2O[C@H]1CN(C)Cc1ccncc1	none
C[C@H](CO)N1C[C@H](C)[C@H](CN(C)Cc2ccc(-c3ccccc3)cc2)Oc2c(NS(=O)(=O)c3ccccc3)cccc2C1=O	none (no result: C diff HTS)
COc1ccccc1CN1[C@H](CO)[C@@H](c2ccccc2)C12CN(C(C)=O)C2	none
C[C@@H]1CN([C@H](C)CO)C(=O)c2cccc(NC(=O)c3ccc(-c4nccs4)cc3)c2O[C@H]1CN(C)Cc1ccc2c(c1)OCO2	Pf Dd2 growth -92
CCS(=O)(=O)N1CC2(C1)[C@@H](c1ccccc1)[C@@H](CO)N2Cc1ccc(F)cc1	none
C[C@@H]1CN([C@H](C)CO)C(=O)c2cccc(NC(=O)Nc3cccc4ccccc34)c2O[C@@H]1CN(C)C(=O)Nc1ccc(C(F)(F)F)cc1	Pf Dd2 growth -91.9
C[C@H](CO)N1C[C@H](C)[C@H](CN(C)C(=O)c2ccncc2)OCCCC[C@H](C)Oc2ccc(NS(=O)(=O)c3ccc(Cl)cc3)cc2C1=O	none (no result: C diff HTS)
Cc1ccc(S(=O)(=O)N(C)C[C@@H]2OCCCC[C@@H](C)Oc3ccc(NC(=O)Nc4ccccc4)cc3C(=O)N([C@@H](C)CO)C[C@@H]2C)cc1	Pf Dd2 growth -91
O=C(Nc1ccccc1)N1CCCCN2[C@H](CO)[C@H](c3ccc(C#Cc4ccccc4)cc3)[C@H]2C1	C diff HTS -101.2
C[C@@H]1CCCCO[C@H](CN(C)C(=O)Cc2ccccc2)[C@H](C)CN([C@@H](C)CO)C(=O)c2cc(NC(=O)Nc3ccc(C(F)(F)F)cc3)ccc2O1	none
C[C@H](CO)N1C[C@H](C)[C@H](CN(C)Cc2cccc(F)c2)Oc2cc(C#CC3CC3)ccc2S1(=O)=O	none
COc1ccc(S(=O)(=O)N(C)C[C@H]2Oc3cc(C#CC4CCCCC4)ccc3S(=O)(=O)N([C@@H](C)CO)C[C@H]2C)cc1	none (no result: C diff HTS)
COc1ccc(S(=O)(=O)Nc2ccc3c(c2)C(=O)N([C@@H](C)CO)C[C@H](C)[C@H](CN(C)S(=O)(=O)c2ccc(Cl)cc2)OCCCC[C@@H](C)O3)cc1	none
COc1ccc(-c2ccc3c(c2)[C@H]2[C@H](CCN2C(=O)C2CCCC2)[C@H](CO)N3C)cc1	Pf Dd2 growth -84.9
C[C@@H]1CN([C@@H](C)CO)C(=O)c2cccc(NC(=O)CCCCCC(=O)Nc3ccccc3N)c2O[C@@H]1CN(C)Cc1ccc2c(c1)OCO2	Pf Dd2 growth -88.8
COCC(=O)N1CCC2(CC1)CN(Cc1cccc(Cl)c1)[C@@H](CO)c1[nH]c3cc(OC)ccc3c12	none
C[C@H]1CN([C@@H](C)CO)C(=O)c2cccc(NC(=O)c3ccc(-c4nccs4)cc3)c2O[C@H]1CN(C)Cc1ccc(-c2ccccc2)cc1	none
COc1ccc(S(=O)(=O)Nc2ccc3c(c2)CC(=O)N([C@@H](C)CO)C[C@H](C)[C@H](CN(C)S(=O)(=O)c2ccc(C)cc2)O3)cc1	Pf Dd2 growth -86
CNC(=O)C[C@@H]1CC[C@@H]2[C@H](COc3ccc(NC(=O)Cc4cccs4)cc3C(=O)N2C)O1	none
COc1ccc2c3c([nH]c2c1)[C@@H](CO)N(C(=O)Nc1cccc(F)c1)CC31CN(CC2CCOCC2)C1	Pf Dd2 growth -93
Cc1noc(C)c1NC(=O)Nc1ccc2c(c1)CC(=O)N([C@H](C)CO)C[C@H](C)[C@@H](CN(C)Cc1ccc(Oc3ccccc3)cc1)O2	none
O=C(Nc1ccc(C(F)(F)F)cc1)N1C[C@@H]2N[C@H](C1)C2c1ccc(-c2ccccc2)cc1 (some centres not stated)	C diff HTS -98
COc1cc(CN2CC3(CCN(S(=O)(=O)c4cccs4)CC3)c3c(n(C)c4cc(OC)ccc34)[C@@H]2CO)cc(OC)c1	none
COc1cccc(C#Cc2ccc3c(c2)O[C@H](CN(C)S(=O)(=O)c2ccccc2F)[C@H](C)CN([C@H](C)CO)S3(=O)=O)c1	none
COc1ccc(CN2CC3(CCN(C(=O)Cc4ccccc4)CC3)c3c([nH]c4cc(OC)ccc34)[C@H]2CO)cc1	Pf Dd2 growth inconclusive
Cc1ccc(S(=O)(=O)Nc2ccc3c(c2)C(=O)N([C@@H](C)CO)C[C@H](C)[C@@H](CN(C)Cc2ccc(C(=O)Nc4ccccc4N)cc2)OCCCC[C@@H](C)O3)cc1	Pf Dd2 growth -92
O=C(CC1CC1)N1CC2(C1)[C@H](c1ccccc1)[C@@H](CO)N2Cc1ccc(F)cc1	none
CCC(=O)N1C[C@H]2[C@@H](c3ccccc31)[C@H](CO)N2C(=O)Nc1ccccc1F	none
C[C@H](CO)N1C[C@H](C)[C@H](CN(C)Cc2ccccc2)OCCCC[C@H](C)Oc2ccc(NS(=O)(=O)c3ccc(Cl)cc3)cc2C1=O	none
C[C@@H]1CCCCO[C@@H](CN(C)S(=O)(=O)c2ccc(Cl)cc2)[C@H](C)CN([C@@H](C)CO)C(=O)c2cc(NC(=O)C3CCCCC3)ccc2O1	none
C[C@@H]1CN([C@H](C)CO)C(=O)c2cccc(NC(=O)CCCCCC(=O)Nc3ccccc3N)c2O[C@@H]1CN(C)Cc1ccc(-c2ccccc2)cc1	Pf Dd2 growth -89
C[C@@H]1CN([C@H](C)CO)C(=O)c2cc(NC(=O)C3CCCCC3)ccc2O[C@@H](C)CCCCO[C@@H]1CN(C)S(=O)(=O)c1ccccc1	Pf Dd2 growth -82
O=C([C@@H]1[C@@H](CO)[C@@H]2Cn3c(cccc3=O)[C@H]1N2C(=O)c1ccc(F)cc1)N1CCCCC1	none
COc1ccc(-c2ccc3n(c2=O)C[C@H]2[C@H](CO)[C@@H](C(=O)Nc4ccccc4)[C@@H]3N2C)cc1	none (no result: Pf Dd2 growth)
